Each structure is given as a SMILES string. In all, about 3,200 compounds went through this assay and about 75 (2%) showed an effect of 50% or more. The entries come from a sample that favours strong results as a whole.

In the assay the test system is T1, S. aureus MSSA476.
T1 construct: MSSA476
The arrangement: species or system S. aureus MSSA476 (TSB) or V. cholerae SAD30 (LB); 384-well bacterial growth screen at 25 uM, OD600 relative to DMSO control. To be noted: relative growth, OD600, TSB; 25 µM; inhibitor.
Take `N#CC(=Cc1sc2ccccc2c1Cl)C(=O)NC1CC1` [9-C18, 3-(3-chloro-1-benzothiophen-2-yl)-2-cyano-N-cyclopropylprop-2-enamide]: the “% of control remaining” value was found to be 110.262%. The value for `O=C(CCl)Cc1ccc(Cl)c(Cl)c1` [10-E15, 1-chloro-3-(3,4-dichlorophenyl)propan-2-one] was 111.25%; that for `C[C@H]1CN(C(=O)CCl)CCN1C(=O)c1cscn1` [5-L05, 2-chloro-1-[(3S)-3-methyl-4-(1,3-thiazole-4-carbonyl)piperazin-1-yl]ethan-1-one] was 92.5319%. Consider `N#CC(C(=O)CCl)=C1NC2=C(CCc3ccccc32)S1` [10-N10, 4-chloro-2-{1H,2H,4H,5H-naphtho[1,2-d][1,3]thiazol-2-ylidene}-3-oxobutanenitrile], for which the “% of control remaining” value was determined as 59.6875%. Next, `C=CC(=O)Nc1cc(NC(=O)C2CCC2)ccc1F` [2-E10, N-[4-fluoro-3-(prop-2-enamido)phenyl]cyclobutanecarboxamide]: 111.749%. With `CCCn1c(N)c(C(=O)CCl)c(=O)n(C)c1=O` [10-H12, 6-amino-5-(2-chloroacetyl)-3-methyl-1-propyl-1,2,3,4-tetrahydropyrimidine-2,4-dione], the “% of control remaining” value is 92.8125%.

Regarding `O=C(CCl)c1ccc2[nH]c(=O)[nH]c2c1` [10-I14, 5-(2-chloroacetyl)-2,3-dihydro-1H-1,3-benzodiazol-2-one], the “% of control remaining” value came out at 100.313%. For `NC(=O)COc1ccc(C(=O)CCl)cc1` [10-M07, 2-[4-(2-chloroacetyl)phenoxy]acetamide], the “% of control remaining” value was 111.563%. In the case of `N#CC(C(=O)CCl)=C1NC(=O)c2ccccc2N1` [10-P14, 4-chloro-3-oxo-2-(4-oxo-1,2,3,4-tetrahydroquinazolin-2-ylidene)butanenitrile], the “% of control remaining” value amounted to 93.75%. Consider `CCN(CC(=O)NC1CCS(=O)(=O)C1)C(=O)CCl` (stereo not shown) [4-I19, 2-chloro-N-{[(1,1-dioxo-1lambda6-thiolan-3-yl)carbamoyl]methyl}-N-ethylacetamide], for which the “% of control remaining” value was 127.68%. Next, `O=C(CCl)c1ccc(C(F)(F)F)cc1` [10-B10, 2-chloro-1-[4-(trifluoromethyl)phenyl]ethan-1-one]: 135.938%. Next, `O=C(CCl)NCc1cc([N+](=O)[O-])ccc1O` [4-A05, 2-chloro-N-[(2-hydroxy-5-nitrophenyl)methyl]acetamide]: 92.6155%; `NS(=O)(=O)c1ccc(CNC(=O)CCl)cc1` [4-P12, 2-chloro-N-[(4-sulfamoylphenyl)methyl]acetamide]: 97.1891%. The value for `N#CC(=Cc1c(F)c(F)c(F)c(F)c1F)C(=O)NC1CCCCC1` [8-O15, 2-cyano-N-cyclohexyl-3-(2,3,4,5,6-pentafluorophenyl)prop-2-enamide] was 32.5311%; that for `O=C(CCl)Nc1ccc(Oc2ccccc2)cc1` [4-J09, 2-chloro-N-(4-phenoxyphenyl)acetamide] was 73.5588%; that for `O=C(CCl)c1ccc2c(c1)CCN(C(=O)C(F)(F)F)C2` [10-E09, 1-[6-(2-chloroacetyl)-1,2,3,4-tetrahydroisoquinolin-2-yl]-2,2,2-trifluoroethan-1-one] was 20.625%.
